Laboratory results published in PubChem BioAssay AID1159580 (chemical genetic matrix, 2015).
“And” between values parts separate entries of the source, which are not always exact repeats. Identical values can stand only once. Among all 5,500 compounds or so, about 2,000 (36%) were called active. Inconclusive results (about 18%) are left out. Cut-off read from the data, not from the text of the source: active = normalized growth mostly below about 0.91 (no sharp cut-off); inconclusive = no clear call, values can overlap the other calls; inactive = mostly above about 0.92. This is one part of the list.

Assay: chemical genetic growth profiling, strain panel (AID 1159580);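 note: tested at 20 µM; growth read once vehicle control cultures reached saturation at 30 °C; 1 = growth at the plate median or of vehicle wells; lower values mean less growth of the strain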
Conditions: S. cerevisiae deletion strains, growth OD

Measured: normalized growth

CN(C)CC/C=C1\c2ccccc2Sc2ccc(Cl)cc21
active: locus YAL013W, strain DEP1, stronger effect = lower value 0.907 | locus YAL021C, strain ccr4, stronger effect = lower value 0.696 | locus YAL026C, strain drs2, stronger effect = lower value 0.0729 | locus YBL061C, strain skt5, stronger effect = lower value 0.863 | locus YBR009C, strain hhf1, stronger effect = lower value 0.859 | locus YBR021W, strain FUR4, stronger effect = lower value 0.605 | locus YBR023C, strain chs3, stronger effect = lower value 0.831 | locus YBR231C, strain swc5, stronger effect = lower value 0.676 | locus YBR279W, strain paf1, stronger effect = lower value 0.904 | locus YCL011C, strain gbp2, stronger effect = lower value 0.897 | locus YCL016C, strain dcc1, stronger effect = lower value 0.894 | locus YDL074C, strain BRE1, stronger effect = lower value 0.775 | locus YDL134C, strain PPH21, stronger effect = lower value 0.882 | locus YDR069C, strain doa4, stronger effect = lower value 0.684 | locus YDR137W, strain rgp1, stronger effect = lower value 1.33 [resistant] | locus YDR195W, strain ref2 1.49 [resistant] | locus YDR388W, stronger effect = lower value 0.819 | locus YER015W, strain faa2, stronger effect = lower value 0.668 | locus YFR010W, strain ubp6, stronger effect = lower value 0.706 | locus YGL173C, strain kem1, stronger effect = lower value 0.844 | locus YGL253W, strain hxk2, stronger effect = lower value 0.845 | locus YGR135W, strain pre9, stronger effect = lower value 0.827 | locus YGR229C, strain SMI1, stronger effect = lower value 0.635 | locus YGR252W, strain gcn5, stronger effect = lower value 0.542 | locus YHR013C, strain ard1, stronger effect = lower value 0.637 | locus YHR027C, strain rpn1, stronger effect = lower value 0.679 | locus YHR142W, strain chs7, stronger effect = lower value 0.76 | locus YIL066C, strain RNR3, stronger effect = lower value 0.854 | locus YJL095W, strain BCK1 (second series), stronger effect = lower value 0.628 | locus YJL164C, strain tpk1, stronger effect = lower value 0.878 | locus YJL166W, strain qcr8, stronger effect = lower value 0.877
inactive: locus YAL030W, strain snc1, stronger effect = lower value 0.985 | locus YBR171W, strain sec66, stronger effect = lower value 0.984 | locus YBR229C, strain ROT2, stronger effect = lower value 1.01 | locus YCL029C, strain bik1, stronger effect = lower value 1.03 | locus YCL061C, strain MRC1, stronger effect = lower value 0.987 | locus YCL069W, strain vba3, stronger effect = lower value 0.962 | locus YCR088W, strain abp1, stronger effect = lower value 0.971 | locus YDL005C, strain med2, stronger effect = lower value 1.01 | locus YDL035C, strain GPR1, stronger effect = lower value 0.901 | locus YDL040C, strain nat1, stronger effect = lower value 1 | locus YDL101C, strain DUN1, stronger effect = lower value 0.99 | locus YDL185W, strain tfp1, stronger effect = lower value 1.02 | locus YDL192W, strain arf1, stronger effect = lower value 1 | locus YDR001C, strain nth1, stronger effect = lower value 0.996 | locus YDR101C, strain arx1, stronger effect = lower value 0.977 | locus YDR150W, strain NUM1, stronger effect = lower value 1.02 | locus YDR159W, strain sac3, stronger effect = lower value 0.996 | locus YDR162C, strain NBP2, stronger effect = lower value 0.895 | locus YDR297W, strain sur2, stronger effect = lower value 0.975 | locus YDR318W, strain mcm21, stronger effect = lower value 0.982 | locus YDR334W, strain swr1, stronger effect = lower value 0.974 | locus YDR335W, strain msn5, stronger effect = lower value 0.96 | locus YDR392W, strain spt3, stronger effect = lower value 0.995 | locus YDR502C, strain sam2, stronger effect = lower value 0.951 | locus YEL003W, strain gim4, stronger effect = lower value 0.966 | locus YEL037C, strain rad23, stronger effect = lower value 0.983 | locus YEL061C, strain CIN8 (second series), stronger effect = lower value 0.981 | locus YEL061C, strain CIN8, stronger effect = lower value 1 | locus YER016W, strain bim1, stronger effect = lower value 0.953 | locus YER110C, stronger effect = lower value 1.02 | locus YER111C, strain swi4, stronger effect = lower value 0.99 | locus YER155C, strain BEM2 (second series), stronger effect = lower value 1.03 | locus YER155C, strain BEM2, stronger effect = lower value 1.03 | locus YER167W, strain BCK2, stronger effect = lower value 1 | locus YGL078C, strain dbp3, stronger effect = lower value 1.01 | locus YGL086W, strain mad1, stronger effect = lower value 0.942 | locus YGL167C, strain pmr1, stronger effect = lower value 0.997 | locus YGL227W, strain vid30, stronger effect = lower value 0.979 | locus YGL240W, strain doc1, stronger effect = lower value 0.95 | locus YGL248W, strain PDE1, stronger effect = lower value 0.894 | locus YHR079C, strain IRE1 (second series), stronger effect = lower value 1 | locus YHR079C, strain IRE1, stronger effect = lower value 0.93 | locus YHR094C, strain hxt1, stronger effect = lower value 1.02 | locus YHR129C, strain ARP1, stronger effect = lower value 0.994 | locus YHR200W, strain rpn10, stronger effect = lower value 1.02 | locus YIL073C, strain SPO22, stronger effect = lower value 0.961 | locus YIL125W, strain kgd1, stronger effect = lower value 1.01 | locus YIR030C, strain dcg1, stronger effect = lower value 1.01 | locus YJL092W, strain hpr5, stronger effect = lower value 0.972 | locus YJL115W, strain asf1, stronger effect = lower value 0.987 | locus YJL129C, strain trk1, stronger effect = lower value 0.91 | locus YJL134W, strain LCB3, stronger effect = lower value 1.01 | locus YJL154C, strain vps35, stronger effect = lower value 0.99 | locus YJL168C, strain set2, stronger effect = lower value 1.02 | locus YJL187C, strain SWE1 (second series), stronger effect = lower value 0.872
0.882 (active) and 0.899 (inactive): locus YHR030C, strain SLT2, stronger effect = lower value
0.637 (active) and 0.914 (inactive): locus YJL095W, strain BCK1, stronger effect = lower value
